{"source": "PubChem BioAssay (NCATS)", "note": "Inconclusive results are not listed. Calls of active or inactive are those of the source. The call rests on the fitted dose curve; in most records, active means well fitted cell-killing curve with a large enough effect; inconclusive means small, poorly fitted or top-dose-only effect, or effect the other way; inactive means no such curve, though single readings can be large or run the other way. Potency means the concentration at half of the fitted maximal effect."}
{"experiment": "Viability qHTS for spleen associated tyrosine kinase inhibitor (SYKi) naive MV4-11 cells (AID 1963823); further: nearly all actives have a fitted effect of over 40% in size", "details": "MV4-11 AML viability, CellTiter-Glo luminescence, 72 h; series mostly up to 45 µM; viability (% of control): at the top concentration", "outline": "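SYKi-naive MV4-11 AML cells, 500 per well, were exposed to library compounds for 72 hr at 37 C, 5% CO2. Viability was then read by CellTiter-Glo luminescence after 10 min at room temperature.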"}
{"smiles": "C/C1=C\\C[C@H](O[C@@H]2O[C@H](CO)[C@@H](O)[C@H](O)[C@H]2O)/C(C)=C/[C@H]2OC(=O)[C@H](C)[C@@H]2CC1", "viability (% of control)": "93.2% [at 17.3 µM] (inactive)"}
{"smiles": "C=CC1(C)C=C2C(=O)OC(=O)C3=C(CCCC3(C)C)C2(O)CC1", "note": "(configuration not stated)", "viability (% of control)": "61.6% (inactive)"}
{"smiles": "CC1(C(=O)O)CCCC2(C)C3CCC4CC3(CCC12)CC4(O)CO", "note": "(configuration not stated)", "viability (% of control)": "78% (inactive)"}
{"smiles": "O=S(=O)(NCC1CC1)c1ccc(Nc2nccc(N3CCCc4cc(O)ccc43)n2)cc1", "Potency": "0.146 µM (active)"}
{"smiles": "CC(=O)OCCC(C)CCC1C(C)(O)CCC2C(C)(C)CCCC21C", "note": "(configuration not stated)", "viability (% of control)": "62.8% (inactive)"}
{"smiles": "CC1(C)CC[C@]2(C(=O)O[C@@H]3O[C@H](CO)[C@@H](O)[C@H](O)[C@H]3O)[C@H](O)C[C@]3(C)C(=CCC4[C@@]5(C)CC[C@H](O[C@@H]6OC[C@@H](O)[C@H](O)[C@H]6O)[C@@](C)(C(=O)O)C5CC[C@]43C)[C@@H]2C1", "note": "(some centres not stated)", "viability (% of control)": "78.3% [at 17.3 µM] (inactive)"}
{"smiles": "Cc1cc(Cl)ccc1COc1ccnn1-c1cc(C(=O)O)ccn1", "viability (% of control)": "78.9% (inactive)"}
{"smiles": "OC[C@@]1(O)CO[C@@H](OC[C@H]2O[C@@H](Oc3c[nH]c4ccccc34)[C@H](O)[C@@H](O)[C@@H]2O)[C@@H]1O", "viability (% of control)": "48% [at 17.3 µM] (inactive)"}
{"smiles": "C=CC(C)(O)CC/C=C(/C)C(=O)OC1C(OC2OCC(OC3OC(CO)C(O)C(O)C3O)C(OC3OCC(O)C(OC4OC(C)C(O)C(O)C4O)C3O)C2O)COC(OC(=O)C23CCC(C)(C)CC2C2=CCC4C5(C)CCC(OC6OC(CO)C(OC7OC(CO)C(O)C(OC8OCC(O)C(O)C8O)C7O)C(O)C6O)C(C)(C)C5CCC4(C)C2(C)CC3O)C1O", "note": "(configuration not stated)", "viability (% of control)": "68.9% [at 4.97 µM] (inactive)"}
{"smiles": "CCCCCOC(=O)Nc1nc(=O)n(C2O[C@H](C)[C@@H](O)[C@H]2O)cc1F", "note": "(some centres not stated)", "viability (% of control)": "79.5% (inactive)"}
{"smiles": "C=C[C@H]1C(O[C@@H]2O[C@H](CO)[C@@H](O)[C@H](O)[C@H]2O)OC=C2C(=O)N3CCc4c([nH]c5ccccc45)[C@H]3C[C@H]21", "note": "(some centres not stated)", "viability (% of control)": "74.3% [at 17.3 µM] (inactive)"}
{"smiles": "c1cc(CN2CCCCC2)cc(OCCCNc2nc3ccccc3s2)c1", "Potency": "15 µM (active)"}
{"smiles": "COC(=O)CCC(=O)OC[C@]1(C)CCC[C@@]2(C)C3CC[C@]4(C)C=CC3(CCC12)C4", "note": "(some centres not stated)", "viability (% of control)": "75.2% [at 17.3 µM] (inactive)"}
{"smiles": "CN([C@H]1c2cc(OCCCC(F)(F)F)ccc2OC(C)(C)[C@@H]1O)S(C)(=O)=O", "viability (% of control)": "69.6% (inactive)"}
{"smiles": "CC1C/C=C/C=C\\CCCCC(O)C/C=C/C(=O)O1", "note": "(configuration not stated)", "viability (% of control)": "87.2% (inactive)"}
{"smiles": "Cc1nnc(-c2sc(NC(=O)[C@H](C(C)C)n3c(=O)[nH]c4ccccc4c3=O)nc2C)o1", "viability (% of control)": "77.3% (inactive)"}
{"smiles": "CC(=O)CC1CCC(C(C)C(=O)OCC(O)CO)O1", "note": "(configuration not stated)", "viability (% of control)": "62.5% (inactive)"}
{"smiles": "C=C1/C(=C/C=C2\\CCC[C@@]3(C)C2CCC3[C@H](C)/C=C/[C@@H](O)C2CC2)C[C@@H](O)C[C@@H]1O", "note": "(some centres not stated)", "viability (% of control)": "4.37% (inactive)"}
{"smiles": "CCCOc1ccc(-c2nc(OC)c3ccccc3n2)cc1", "viability (% of control)": "77.2% (inactive)"}
{"smiles": "C=C1CC[C@H]2[C@@](C)(CCC(O)[C@@]2(C)CO)[C@@H]1CCC1=CCOC1=O", "note": "(some centres not stated)", "viability (% of control)": "34.7% (inactive)"}
{"smiles": "CC1(C)CCC[C@@]2(C)[C@H]1[C@H](O)C=C1COC(=O)[C@@]12O", "viability (% of control)": "64.1% (inactive)"}
{"smiles": "COC(=O)C(CC1(O)c2ccccc2N2C(=O)C(C)(C)N(O)C21)n1cnc2ccccc2c1=O", "note": "(configuration not stated)", "viability (% of control)": "68.9% [at 17.3 µM] (inactive)"}
{"smiles": "Cc1ccc(-c2nn(C(C)(C)C)c3ncnc(N)c23)cc1", "Potency": "3.66 µM (active)"}
{"smiles": "COc1c(C(CC(C)C)OC(C)=O)ccc(Oc2c(O)cc(C)cc2/C=C/C(C)=O)c1C(=O)O", "note": "(configuration not stated)", "viability (% of control)": "50.6% [at 17.3 µM] (inactive)"}
{"smiles": "CC(=O)OC1CC(C)(C(=O)O)CC2C3=CC(=O)C4C5(C)CCC(OC6OC(C(=O)O)C(O)C(O)C6OC6OC(C(=O)O)C(O)C(O)C6O)C(C)(C)C5CCC4(C)C3(C)CCC12C", "note": "(configuration not stated)", "viability (% of control)": "70.5% [at 9.25 µM] (inactive)"}
{"smiles": "CC(C)C(N)C(=O)OCCOCn1cnc2c(=O)[nH]c(N)nc21", "note": "(configuration not stated)", "viability (% of control)": "82.7% (inactive)"}
{"smiles": "CC(=O)O[C@H]1CC[C@@]2(C)C(CC[C@@H](C)[C@]23Cc2c(O)cc4c(c2O3)CN([C@@H](CCC(=O)O)C(=O)O)C4=O)C1(C)C", "note": "(some centres not stated)", "viability (% of control)": "83.6% [at 17.3 µM] (inactive)"}
{"smiles": "O=[N+]([O-])c1cccc2[nH]c(CNc3nc(N4CCOCC4)nc4c3ncn4-c3ccsc3)nc12", "Potency": "0.0146 µM (active)"}
{"smiles": "COC(=O)C[C@H]1[C@]2(C)C3=C(C)[C@H](c4ccoc4)C[C@H]3O[C@@H]2[C@H](O)C2[C@](C)(C(=O)OC)C=CC(=O)[C@@]21C", "note": "(some centres not stated)", "viability (% of control)": "44.7% [at 17.3 µM] (inactive)"}
{"smiles": "C=C1CCC2C(C)(C(=O)O)CCCC2(C)C1CCC1=CCOC1=O", "note": "(configuration not stated)", "viability (% of control)": "71.3% (inactive)"}
{"smiles": "C[C@@H]1C[C@H]2OC(=O)[C@@]3(C)CCC[C@](C)(C23)[C@@]1(O)CCC1=CC(=O)OC1O", "note": "(some centres not stated)", "viability (% of control)": "92.8% (inactive)"}
{"smiles": "C=C1CC[C@H]2C(=C)CC[C@H]3C(=C)C(=O)O[C@@H]3[C@@H]12", "Potency": "4.11 µM (active)"}
